Source: PubChem BioAssay (EPA / NIEHS)
Where “and” joins values, the source holds several entries; their conditions need not be identical. Equal values may be shown once. Results filed as inconclusive are left out. More than one record can exist for a structure, and the calls need not agree. Calls of active or inactive are those of the source. How the source made its calls: active means hit-call score of the fitted dose curve at least 0.9, where 1 is the maximum; inconclusive means response in the unintended direction; inactive means score below 0.9.

Experiments:
[1] = target: zebrafish Estrogen Receptor (ER1), esr1 (gene 259252) (UniProt P57717); assay: ATG_zfER1_XSP2: Attagene TRANS-FACTORIAL Multi-Species (XSP2) HepG2 Assay for zebrafish Estrogen Receptor (ER1) (AID 2283816)
Chain of zebrafish Estrogen Receptor (ER1), esr1 (gene 259252) (P57717 whole entry, looked up, the tested form may be a part): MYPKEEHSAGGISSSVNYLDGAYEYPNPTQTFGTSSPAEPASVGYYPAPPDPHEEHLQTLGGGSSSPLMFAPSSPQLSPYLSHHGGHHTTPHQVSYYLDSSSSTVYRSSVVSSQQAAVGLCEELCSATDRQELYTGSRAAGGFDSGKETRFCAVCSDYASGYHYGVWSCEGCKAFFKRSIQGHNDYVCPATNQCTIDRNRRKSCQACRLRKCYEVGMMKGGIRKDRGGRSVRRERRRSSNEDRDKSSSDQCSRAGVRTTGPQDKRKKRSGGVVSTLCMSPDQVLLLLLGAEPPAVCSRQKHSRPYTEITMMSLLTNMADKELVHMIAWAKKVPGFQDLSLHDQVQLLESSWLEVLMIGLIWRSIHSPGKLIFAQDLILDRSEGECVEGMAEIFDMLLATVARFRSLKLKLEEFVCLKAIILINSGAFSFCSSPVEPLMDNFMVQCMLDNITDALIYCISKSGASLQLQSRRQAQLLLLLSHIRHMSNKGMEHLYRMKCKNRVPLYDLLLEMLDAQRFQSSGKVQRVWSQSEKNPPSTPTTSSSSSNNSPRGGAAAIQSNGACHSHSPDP
Method in brief: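 HepG2 cells transiently transfected with a GAL4-UAS reporter and a chimeric zebrafish ER1-Gal4 construct, dosed 24 h. Reporter mRNA quantified by RT-PCR, labelling, HpaI digestion and capillary electrophoresis, relative to DMSO.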

[2] = target: chicken Estrogen Receptor (ERa), ESR1 (gene 396099) (UniProt P06212); assay: ATG_chERa_XSP2: Attagene TRANS-FACTORIAL Multi-Species (XSP2) HepG2 Assay for chicken Estrogen Receptor (ERa) (AID 2283817);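 further: actives raise reporter signal above DMSO so AC50 reflects ER activation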
Chain of chicken Estrogen Receptor (ERa), ESR1 (gene 396099) (P06212 whole entry, looked up, the tested form may be a part): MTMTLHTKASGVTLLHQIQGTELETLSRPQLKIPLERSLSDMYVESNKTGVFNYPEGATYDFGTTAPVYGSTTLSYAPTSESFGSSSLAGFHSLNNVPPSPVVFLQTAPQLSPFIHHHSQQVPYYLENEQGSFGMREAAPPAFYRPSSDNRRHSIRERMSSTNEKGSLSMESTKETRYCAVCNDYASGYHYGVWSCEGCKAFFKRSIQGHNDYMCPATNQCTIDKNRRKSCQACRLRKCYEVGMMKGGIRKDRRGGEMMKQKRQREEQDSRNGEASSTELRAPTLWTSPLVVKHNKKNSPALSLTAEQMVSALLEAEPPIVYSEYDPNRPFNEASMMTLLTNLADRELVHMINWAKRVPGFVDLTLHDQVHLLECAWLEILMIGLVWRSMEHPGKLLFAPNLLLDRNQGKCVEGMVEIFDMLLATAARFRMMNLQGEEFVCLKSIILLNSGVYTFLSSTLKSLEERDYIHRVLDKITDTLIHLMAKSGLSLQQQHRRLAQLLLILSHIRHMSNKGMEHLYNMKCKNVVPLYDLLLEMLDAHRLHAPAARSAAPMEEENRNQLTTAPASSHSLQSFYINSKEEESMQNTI
Method in brief: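 HepG2 cells transiently transfected with multiplexed GAL4-UAS reporter units expressing chimeric chicken ERa-Gal4; 24 h compound exposure. Reporter mRNA measured by RT-PCR with 6-FAM labelling, HpaI digestion and capillary electrophoresis; gain-of-signal fitted versus DMSO.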

[3] = test system: zebrafish Estrogen Receptor (ER2a), gene 317734; assay: ATG_zfER2a_XSP2: Attagene TRANS-FACTORIAL Multi-Species (XSP2) HepG2 Assay for zebrafish Estrogen Receptor (ER2a) (AID 2283818);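 further: hits raise reporter mRNA so AC50 reflects activation of zebrafish ER2a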
Method in brief: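 HepG2 cells transiently transfected with GAL4-UAS reporter units and chimeric zebrafish ER2a-Gal4, exposed 24 h; medium contains 3 nM 6-alpha-fluorotestosterone and 1.5 nM norgestrel. Reporter mRNA quantified by RT-PCR, HpaI digestion, capillary electrophoresis; gain versus DMSO.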

[4] = test system: frog Estrogen Receptor (ER), gene 398734; assay: ATG_frER1_XSP2: Attagene TRANS-FACTORIAL Multi-Species (XSP2) HepG2 Assay for frog Estrogen Receptor (ER) (AID 2283821);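 further: hits raise reporter mRNA above DMSO baseline so potency means agonist or activator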
Method in brief: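 HepG2, transient MRTU transfection, chimeric NR-GAL4/UAS reporters; 24 h compound exposure, 24-well. Readout: reporter mRNA via RT-PCR + capillary electrophoresis, fluorescence. Positive fit vs DMSO baseline.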

[5] = test system: zebrafish Estrogen Receptor (ER2b), gene 317733; assay: ATG_zfER2b_XSP2: Attagene TRANS-FACTORIAL Multi-Species (XSP2) HepG2 Assay for zebrafish Estrogen Receptor (ER2b) (AID 2283823);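 further: fitted upward as reporter gain over DMSO so potency reflects activation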
Method in brief: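 Reporter transcripts quantified by RT-PCR, fluorescent labelling and capillary electrophoresis after 24 h dosing of transfected HepG2 expressing zebrafish ER2b-GAL4 fusion. Medium contained 3 nM 6-alpha-fluorotestosterone plus 1.5 nM norgestrel; DMSO baseline.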

[6] = test system: frog Estrogen Receptor (ER2), gene 100174814; assay: ATG_frER2_XSP2: Attagene TRANS-FACTORIAL Multi-Species (XSP2) HepG2 Assay for frog Estrogen Receptor (ER2) (AID 2283828)
Method in brief: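 Human liver HepG2, transient MRTU transfection (TRANS format, exogenous NR–Gal4). 24 h cpd exposure. Total RNA → RT → PCR → FAM label → HpaI cut → CE. Positive direction vs DMSO.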

[7] = test system: chicken Androgen Receptor (AR), gene 422165; assay: ATG_chAR_XSP2: Attagene TRANS-FACTORIAL Multi-Species (XSP2) HepG2 Assay for chicken Androgen Receptor (AR) (AID 2283819);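 further: hits raise reporter mRNA above DMSO so potency is for activation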
Method in brief: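 HepG2 cells transiently transfected with chicken AR–GAL4 chimeric reporter constructs, stimulated with 3 nM 6-alpha-fluorotestosterone plus 1.5 nM norgestrel, dosed 24 h. Reporter mRNA quantified by RT-PCR and capillary electrophoresis; gain of signal fitted versus DMSO.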

[8] = ATG_M_19_XSP2: Attagene TRANS-FACTORIAL Multi-Species (XSP2) HepG2 Assay for M32 Transcription Factor (Internal Marker) (AID 2283822)
Method in brief: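 Internal background marker in a multi-species nuclear receptor TRANS panel: transfected HepG2 cells exposed 24 h, with 3 nM 6-alpha-fluorotestosterone and 1.5 nM norgestrel present. Readout is RT-PCR of reporter transcripts resolved by capillary electrophoresis, gain-of-signal versus DMSO.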

[9] = test system: zebrafish Androgen Receptor (AR), gene 100005148; assay: ATG_zfAR_XSP2: Attagene TRANS-FACTORIAL Multi-Species (XSP2) HepG2 Assay for zebrafish Androgen Receptor (AR) (AID 2283825);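 further: hits raise reporter mRNA above DMSO so AC50 reflects agonist-type gain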
Procedure: ATG_XSP2_multi-species_TRANS is a cell-based, multiplexed assay created by modifying the existing Attagene TRANS-FACTORIAL system to include a panel of nuclear receptors from some or all the following species: human (Homo sapiens), mouse (Mus musculus), frog (Xenopus laevis), zebrafish (Danio rerio), chicken (Gallus gallus), and turtle (Chrysemys picta). The ECOTOX-FACTORIAL format uses HepG2, a human liver cell line, with measurements taken at 24 hours after chemical dosing in a 24-well plate. Xsp2 included 3 nM 6-alpha-fluorotestosterone and 1.5 nM norgestrel to stimulate the androgen receptor.ATG_zfAR_XSP2 is one of 29 assay components measured or calculated from the ATG_XSP2_multi-species_TRANS assay. It is designed to make measurements of mRNA induction, a form of inducible reporter, as detected with fluorescence intensity signals by Reverse transcription polymerase chain reaction (RT-PCR) and Capillary electrophoresis technology.The assay endpoint ATG_zfAR_XSP2 was analyzed in the positive analysis fitting direction relative to DMSO as the negative control and baseline of activity. […] Furthermore, this assay endpoint can be referred to as a primary readout, because this assay has produced multiple assay endpoints where this one serves a reporter gene function. […]

[10] = test system: frog Androgen Receptor (AR), gene 399456; assay: ATG_frAR_XSP2: Attagene TRANS-FACTORIAL Multi-Species (XSP2) HepG2 Assay for frog Androgen Receptor (AR) (AID 2283824);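 further: actives raise reporter signal above DMSO so AC50 reflects agonist-like induction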
Method in brief: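 HepG2 cells transiently transfected with GAL4-UAS reporter units and frog (Xenopus laevis) AR-Gal4 chimera; reporter mRNA measured 24 h after dosing by RT-PCR and capillary electrophoresis. Gain of signal fitted relative to DMSO baseline.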

Measured: AC50

Clc1ccc(C(c2ccccc2Cl)C(Cl)Cl)cc1 (centres undefined)
active: [1] 4.61 µM and 12.7 µM | [2] 3.1 µM and 7.58 µM | [3] 2.3 µM and 2.61 µM | [4] 2.74 µM and 4.46 µM | [5] 2.37 µM and 1.97 µM | [6] 1.34 µM and 1.64 µM

OCc1cccc(Oc2ccccc2)c1
inactive: [1]
active: [1] 37.7 µM | [2] 16 µM and 6.22 µM | [3] 23.5 µM and 14.7 µM | [4] 27 µM and 27.1 µM | [5] 46.5 µM and 12.4 µM | [6] 27.5 µM and 9.21 µM

CCCCC(CC)COC(=O)c1ccc(O)cc1 (centres undefined)
active: [1] 52.2 µM | [2] 6.15 µM | [3] 33.4 µM | [7] 51.9 µM | [4] 49.9 µM | [5] 16.3 µM
inactive: [8] | [9]

Oc1ccc2cc(SSc3ccc4cc(O)ccc4c3)ccc2c1
inactive: [1] | [7] | [4]
active: [1] 2.96 µM | [2] 2.29 µM and 634 nM | [3] 0.822 µM | [7] 40.7 µM | [5] 2.56 µM and 2.52 µM | [10] 26.3 µM | [6] 925 nM and 696 nM

BrCc1cccc(Oc2ccccc2)c1
active: [1] 100 µM | [2] 27.5 µM and 21.5 µM | [3] 19.2 µM and 11.9 µM | [4] 7.78 µM and 26.9 µM | [5] 34.9 µM and 12.4 µM | [6] 15.7 µM and 10.2 µM
inactive: [1]

O=c1c(O)c(-c2ccc(O)cc2)oc2cc(O)cc(O)c12
active: [1] 1.68 µM and 954 nM | [2] 3 µM and 1.53 µM | [3] 1.61 µM and 981 nM | [7] 3.26 µM and 1.35 µM | [4] 2.48 µM and 1.49 µM | [5] 2.83 µM and 1.85 µM | [10] 2.89 µM and 1.82 µM | [6] 1.75 µM and 945 nM

Cc1cc(=O)oc2cc(N(C)C)ccc12
active: [2] 31.4 µM | [3] 100 µM | [4] 19.2 µM and 27.6 µM | [5] 77.1 µM and 100 µM | [6] 48.9 µM
inactive: [1] | [2] | [3]
